For part of these data: Measured potencies and affinities stand elsewhere. Active and inactive are the calls of the source. Unless noted, no cut-off is given here; in the data, nearly all actives have IC50 up to about 0.91 µM.
target: Protein kinase 7 (PK7), Plasmodium falciparum 3D7 (PF3D7_0213400) (UniProt Q7YTF7); assay: inhibition of Plasmodium PK7 catalytic activity – biochemical, TCAMS antimalarial set, Kinase-Glo luminescence (AID 1159587; call rule not given here); details: recombinant PfPK7, Kinase-Glo ATP depletion luminescence
Sequence (Q7YTF7 1-343): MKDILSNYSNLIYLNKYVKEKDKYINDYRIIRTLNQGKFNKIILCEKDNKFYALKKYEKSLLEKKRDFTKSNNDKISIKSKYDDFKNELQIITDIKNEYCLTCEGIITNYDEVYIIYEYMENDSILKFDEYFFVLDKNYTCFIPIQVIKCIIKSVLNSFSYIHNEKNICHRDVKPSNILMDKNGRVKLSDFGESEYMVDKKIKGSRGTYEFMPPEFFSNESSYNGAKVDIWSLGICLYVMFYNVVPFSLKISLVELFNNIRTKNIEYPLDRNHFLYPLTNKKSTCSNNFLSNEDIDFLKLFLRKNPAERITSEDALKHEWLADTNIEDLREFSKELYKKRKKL

SMILES | outcome
Cc1cc(F)ccc1N(c1nc(-c2cc(Cl)ccc2Cl)cs1)C1CCNC1 (stereo not drawn) | inactive
CCc1nc2nc(C)cc(Nc3ccc(F)c(Cl)c3)n2n1 | inactive
CN(C)CCNC(=O)c1cc2c(-c3ccc(Cl)cc3)nn(C)c2s1 | inactive
CC(=O)c1sc(NC(=O)Nc2ccc(C)cc2C)nc1C | inactive
CCC(=O)NC(c1ccco1)c1cc(Cl)c2cccnc2c1O (stereo not drawn) | inactive
CCNc1cc(C)nc(Nc2ccc(NC(=O)c3ccccc3Br)cc2)n1 | inactive
CCN(CCS(C)(=O)=O)Cc1ccc(-c2ccc3ncnc(Nc4ccc(OCc5cccc(F)c5)c(Cl)c4)c3c2)o1 | inactive
Cc1cccc(C)c1N1CCN(C2CCC(NC(=O)/C=C/c3ccccc3)CC2)CC1 (stereo not drawn) | inactive
COc1cc2c(cc1C(F)(F)F)N(C(=O)Nc1cc(Br)cc(-c3cccnc3)c1)CC2 | inactive
CCOc1cc(Br)c(C(C)NC(=O)c2ccccc2)cc1OCC (stereo not drawn) | inactive
Cc1cnccc1/C=C/c1cccc(OCCCN2CCc3ccc(S(C)(=O)=O)cc3CC2)c1 | inactive
Cn1nc(-c2cccc(CNC3CCc4ccccc43)c2)c2cnc(NC3CCCC3)nc21 (stereo not drawn) | inactive
O=C(N[C@@H](Cc1ccccc1)C(=O)NC1CCCCCC1)c1ccc(O)c(-c2ccc(Cl)c(Cl)c2)c1 | inactive
CC(=O)N1CCN(c2ccc(NC(=O)c3oc(-c4ccccc4)nc3C(F)(F)F)cn2)CC1 | inactive
Cc1cc(F)ccc1[C@H]1C[C@H](N2CCOCC2)CCN1C(=O)N(C)[C@@H](C)c1cc(C(F)(F)F)cc(C(F)(F)F)c1 | inactive
CCNC(=O)Nc1cccc(-c2ccc(-c3nc4c(C)cccc4[nH]3)s2)c1 | inactive
CC1(C)C[C@@H]2C[C@@](C)(CN2C(=O)c2cc(C(C)(C)C)nn2Cc2ccccc2)C1 | inactive
Brc1ccsc1-c1nc(NCCC(c2ccccc2)c2ccccc2)no1 | inactive
Cc1[nH]c(C)c(-c2ccc(OCCn3cnc(Cl)c3Cl)cc2)c(=O)c1Br | inactive
COc1ccc2nc(C)cc(NN=Cc3ccc(Cl)cc3)c2c1 | inactive

SMILES | outcome
CN1CCC(NCc2ccc(-c3cccc(S(=O)(=O)NCCc4ccccn4)c3)cc2)CC1 | inactive
Cc1cccc(Cl)c1S(=O)(=O)Nc1cccc(CCN2CCC(N3CCCCC3)CC2)c1 | inactive
C=CCc1cc(C)ccc1OCCCON1C(N)=NC(N)=NC1(C)C | inactive
O=C(/C=C/c1ccsc1)N1CCC(CCN2CCC(c3c[nH]c4ccccc34)CC2)CC1 | inactive
NC(=NCc1ccc(Cl)c(Cl)c1)NC(=NCCCCCCN=C(NC(N)=NCc1ccc(Cl)c(Cl)c1)N1CCCCC1)N1CCCCC1 | inactive
O=C(/C=C/c1ccc(Cl)cc1)NCCCCCN1CCCC(C(=O)Nc2ccc(Cl)c(Cl)c2)C1 (stereo not drawn) | inactive
COc1cc(Nc2ccnc3cc(-c4ccncc4)ccc23)cc(OC)c1OC | inactive
CCOc1cc(C(=O)NC2CCN(Cc3ccccc3)CC2)ccc1-c1nc2cc(Cl)c(Cl)cc2[nH]1 | inactive
Cc1[nH]c(C)c(-c2ccc(Oc3cccc(Cl)c3)cc2)c(=O)c1Br | inactive
COc1cccc(Nc2c(C(N)=O)cnc3ccc(-c4ccc(S(C)=O)cc4)cc23)c1 (stereo not drawn) | inactive
COc1ccc(CN2CCCN(Cc3ccc(C(=O)Nc4ccc(Cl)cc4)cc3)CC2)cc1 | inactive
Nc1nc(N)c2c(ccc3c2ccn3CCCCO)n1 | inactive
CCNC(=O)N[C@@H]1CN[C@@H](C#Cc2cc3c(Nc4ccc(OCc5cccc(F)c5)c(Cl)c4)ncnc3s2)C1 | inactive
CS(=O)(=O)CCNCc1cc(-c2cc3ncnc(Nc4ccc(OCc5cccc(F)c5)c(Cl)c4)c3s2)cs1 | inactive
COc1ccccc1CCN1CCC(CN(C)Cc2ccc(O)c(Cl)c2)CC1 | inactive
O=c1cc(NCCCNCc2cccc(SC(F)(F)F)c2)[nH]c2ccccc12 | inactive
CCCCCCN=C(N)c1ccc(OCCCCCOc2ccc(C(N)=NCCCCCC)cc2)cc1 | inactive
COc1ccc(NC(=O)c2ccc(-c3ccc(-c4cccnc4)cc3)c(C)c2)cc1OCCN(C)C | inactive
COc1ccc2nccc(NC(=O)N3CCC(NCc4cc5ccccc5[nH]4)CC3)c2n1 | inactive

target: Calcium-dependent protein kinase 4 (Plasmodium falciparum (isolate 3D7)) (UniProt Q8IBS5); assay: PfCDPK4 kinase inhibitors, biochemical, TCAMS library (AID 1159588); details: recombinant PfCDPK4, Kinase-Glo ATP depletion luminescence
Sequence (Q8IBS5 whole entry, looked up): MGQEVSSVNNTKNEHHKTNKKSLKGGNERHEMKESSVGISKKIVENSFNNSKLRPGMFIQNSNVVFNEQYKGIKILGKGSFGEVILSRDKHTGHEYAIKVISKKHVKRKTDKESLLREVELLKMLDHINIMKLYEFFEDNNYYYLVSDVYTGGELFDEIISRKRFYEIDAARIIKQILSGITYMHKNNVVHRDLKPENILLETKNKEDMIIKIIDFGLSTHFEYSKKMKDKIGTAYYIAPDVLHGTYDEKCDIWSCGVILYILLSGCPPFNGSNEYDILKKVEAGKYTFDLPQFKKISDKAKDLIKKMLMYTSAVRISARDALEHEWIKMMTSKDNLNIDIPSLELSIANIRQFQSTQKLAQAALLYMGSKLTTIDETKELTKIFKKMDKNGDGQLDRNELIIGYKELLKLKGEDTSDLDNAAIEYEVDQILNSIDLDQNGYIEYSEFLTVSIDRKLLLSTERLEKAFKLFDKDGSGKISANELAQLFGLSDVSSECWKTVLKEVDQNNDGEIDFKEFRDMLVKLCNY

SMILES | outcome
Cc1cc(F)ccc1N(c1nc(-c2cc(Cl)ccc2Cl)cs1)C1CCNC1 (stereo not drawn) | inactive
CCc1nc2nc(C)cc(Nc3ccc(F)c(Cl)c3)n2n1 | inactive
CN(C)CCNC(=O)c1cc2c(-c3ccc(Cl)cc3)nn(C)c2s1 | inactive
CC(=O)c1sc(NC(=O)Nc2ccc(C)cc2C)nc1C | inactive
CCC(=O)NC(c1ccco1)c1cc(Cl)c2cccnc2c1O (stereo not drawn) | inactive
CCNc1cc(C)nc(Nc2ccc(NC(=O)c3ccccc3Br)cc2)n1 | inactive
CCN(CCS(C)(=O)=O)Cc1ccc(-c2ccc3ncnc(Nc4ccc(OCc5cccc(F)c5)c(Cl)c4)c3c2)o1 | inactive
Cc1cccc(C)c1N1CCN(C2CCC(NC(=O)/C=C/c3ccccc3)CC2)CC1 (stereo not drawn) | inactive
COc1cc2c(cc1C(F)(F)F)N(C(=O)Nc1cc(Br)cc(-c3cccnc3)c1)CC2 | inactive
CCOc1cc(Br)c(C(C)NC(=O)c2ccccc2)cc1OCC (stereo not drawn) | inactive
Cc1cnccc1/C=C/c1cccc(OCCCN2CCc3ccc(S(C)(=O)=O)cc3CC2)c1 | inactive
Cn1nc(-c2cccc(CNC3CCc4ccccc43)c2)c2cnc(NC3CCCC3)nc21 (stereo not drawn) | inactive
O=C(N[C@@H](Cc1ccccc1)C(=O)NC1CCCCCC1)c1ccc(O)c(-c2ccc(Cl)c(Cl)c2)c1 | inactive
CC(=O)N1CCN(c2ccc(NC(=O)c3oc(-c4ccccc4)nc3C(F)(F)F)cn2)CC1 | inactive
Cc1cc(F)ccc1[C@H]1C[C@H](N2CCOCC2)CCN1C(=O)N(C)[C@@H](C)c1cc(C(F)(F)F)cc(C(F)(F)F)c1 | inactive
CCNC(=O)Nc1cccc(-c2ccc(-c3nc4c(C)cccc4[nH]3)s2)c1 | inactive
CC1(C)C[C@@H]2C[C@@](C)(CN2C(=O)c2cc(C(C)(C)C)nn2Cc2ccccc2)C1 | inactive
Brc1ccsc1-c1nc(NCCC(c2ccccc2)c2ccccc2)no1 | inactive
Cc1[nH]c(C)c(-c2ccc(OCCn3cnc(Cl)c3Cl)cc2)c(=O)c1Br | inactive
COc1ccc2nc(C)cc(NN=Cc3ccc(Cl)cc3)c2c1 | inactive

SMILES | outcome
CN1CCC(NCc2ccc(-c3cccc(S(=O)(=O)NCCc4ccccn4)c3)cc2)CC1 | inactive
Cc1cccc(Cl)c1S(=O)(=O)Nc1cccc(CCN2CCC(N3CCCCC3)CC2)c1 | inactive
C=CCc1cc(C)ccc1OCCCON1C(N)=NC(N)=NC1(C)C | inactive
O=C(/C=C/c1ccsc1)N1CCC(CCN2CCC(c3c[nH]c4ccccc34)CC2)CC1 | inactive
NC(=NCc1ccc(Cl)c(Cl)c1)NC(=NCCCCCCN=C(NC(N)=NCc1ccc(Cl)c(Cl)c1)N1CCCCC1)N1CCCCC1 | inactive
O=C(/C=C/c1ccc(Cl)cc1)NCCCCCN1CCCC(C(=O)Nc2ccc(Cl)c(Cl)c2)C1 (stereo not drawn) | inactive
COc1cc(Nc2ccnc3cc(-c4ccncc4)ccc23)cc(OC)c1OC | inactive
CCOc1cc(C(=O)NC2CCN(Cc3ccccc3)CC2)ccc1-c1nc2cc(Cl)c(Cl)cc2[nH]1 | inactive
Cc1[nH]c(C)c(-c2ccc(Oc3cccc(Cl)c3)cc2)c(=O)c1Br | inactive
COc1cccc(Nc2c(C(N)=O)cnc3ccc(-c4ccc(S(C)=O)cc4)cc23)c1 (stereo not drawn) | inactive
COc1ccc(CN2CCCN(Cc3ccc(C(=O)Nc4ccc(Cl)cc4)cc3)CC2)cc1 | inactive
Nc1nc(N)c2c(ccc3c2ccn3CCCCO)n1 | inactive
CCNC(=O)N[C@@H]1CN[C@@H](C#Cc2cc3c(Nc4ccc(OCc5cccc(F)c5)c(Cl)c4)ncnc3s2)C1 | inactive
CS(=O)(=O)CCNCc1cc(-c2cc3ncnc(Nc4ccc(OCc5cccc(F)c5)c(Cl)c4)c3s2)cs1 | inactive
COc1ccccc1CCN1CCC(CN(C)Cc2ccc(O)c(Cl)c2)CC1 | inactive
O=c1cc(NCCCNCc2cccc(SC(F)(F)F)c2)[nH]c2ccccc12 | inactive
CCCCCCN=C(N)c1ccc(OCCCCCOc2ccc(C(N)=NCCCCCC)cc2)cc1 | inactive
COc1ccc(NC(=O)c2ccc(-c3ccc(-c4cccnc4)cc3)c(C)c2)cc1OCCN(C)C | inactive
COc1ccc2nccc(NC(=O)N3CCC(NCc4cc5ccccc5[nH]4)CC3)c2n1 | inactive
